Bioassay records from PubChem.
Only some compounds are listed: those with a hit (about 4.6% of all), similar ones and a draw of the others.
TRb SRC2 PPI – inhibitors of human thyroid hormone receptor beta-SRC2 interaction. P10828. TRbeta-SRC2 peptide binding, fluorescence polarization; receptor liganded with 1 µM T3. Potency, µM (series often up to 106 µM), for inactives: at the highest dose activity change, negative = inhibition, usual class: inhibitors. actives 0.065% (n = 280,000). AID 1469;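 further: potency means the concentration at half of the fitted maximal effect; plate controls were bound peptide for no effect and peptide without receptor for full effect; nearly all actives have a fitted effect of over 50% in size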
Target sequence (P10828 whole entry, looked up): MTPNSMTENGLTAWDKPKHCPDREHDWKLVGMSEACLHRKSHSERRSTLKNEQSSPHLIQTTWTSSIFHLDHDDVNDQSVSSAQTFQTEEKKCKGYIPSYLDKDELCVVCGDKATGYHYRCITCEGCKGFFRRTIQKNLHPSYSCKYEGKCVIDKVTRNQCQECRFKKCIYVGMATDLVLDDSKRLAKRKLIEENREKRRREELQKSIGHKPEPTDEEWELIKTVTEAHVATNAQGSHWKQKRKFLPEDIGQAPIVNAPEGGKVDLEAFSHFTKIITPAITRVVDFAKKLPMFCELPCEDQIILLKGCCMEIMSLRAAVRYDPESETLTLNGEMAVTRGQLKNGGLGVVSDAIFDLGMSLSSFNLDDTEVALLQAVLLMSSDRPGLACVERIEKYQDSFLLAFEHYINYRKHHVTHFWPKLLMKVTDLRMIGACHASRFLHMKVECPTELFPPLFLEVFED
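Decrease in fluorescence polarization of 20 nM Texas Red SRC2 coactivator peptide flagged inhibition of its binding to 0.6 uM TRb LBD; 1 uM T3 included, incubation 5 hr, ex 555/em 632 nm.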
Tau FP inhib – blocks human tau fibril formation measured by polarization | P10636 | Potency, µM (highest dose often 57.7 µM), without a hit: top-dose activity, negative = inhibition, usual class: inhibitors | K18 P301L tau heparin fibrillization, Alexa594 FP, 6 h | actives 0.39% (n = 280,000); further: potency means the concentration at half of the fitted maximal effect; nearly all actives have a fitted effect of over 55% in size
Target sequence (P10636 561-689 P618L limits assumed): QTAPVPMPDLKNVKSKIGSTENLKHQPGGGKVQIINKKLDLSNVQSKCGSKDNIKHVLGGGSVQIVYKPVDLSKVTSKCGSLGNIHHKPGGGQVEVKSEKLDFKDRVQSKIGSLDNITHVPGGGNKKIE
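FP of Alexa 594-tau after heparin (20 uM) induction. Substrate: human K18 P301L, 15 uM unlabeled, 0.24 uM labeled. Buffer 100 mM sodium acetate pH 7. 6 hr, 37 C.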
Tau ThT inhib – tau fibrillization inhibition (ThT binding); P10636; recombinant tau K18 P301L, heparin-induced fibrillization, ThT fluorescence; Potency, µM (titrated, usually from 57.4 µM), for the others: at the highest dose activity, negative = inhibition, most hits filed as inhibitors; actives 2.1% (n = 270,000); AID 1460; further: potency means the concentration at half of the fitted maximal effect; nearly all actives have a fitted effect of over 55% in size
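Tau K18 P301L fragment (15 uM unlabeled plus 0.24 uM Alexa 594-labeled) in 100 mM sodium acetate pH 7 with compound, fibrillization induced by 20 uM heparin for 6 hr at 37 C. Thioflavin T (30 uM) added, fluorescence read after 1 hr (ex 450, em 510 nm).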
TR SRC2 fluor cs – alters Texas Red total fluorescence, flagging assay interference; AID 1479; actives 0.29% (n = 280,000); TRb/SRC2 Texas Red total fluorescence interference; Potency, µM (series often up to 106 µM), for inactives: at the highest dose fluorescence change, negative = quenching; active means well fitted curve in either direction with a large enough effect; inconclusive means small, poorly fitted or top-dose-only effect; further: potency means the concentration at half of the fitted maximal effect
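Human TRb ligand-binding domain at 0.6 uM with 20 nM Texas Red SRC2 peptide in Tris buffer containing 1 uM T3 and 5% DMSO, incubated with compound 5 h at ambient temperature. Total fluorescence (555/632 nm) calculated as parallel + 2 × perpendicular.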
Tau fluor cs – counter-screen for tau fibril formation inhibitors; tau K18 P301L Alexa594 fluorescence, heparin fibrillization; Potency, µM (highest dose often 57.7 µM), inactives show at the highest dose activity change, negative = decrease; actives 0.93% (n = 280,000); further: potency means the concentration at half of the fitted maximal effect; nearly all actives have a fitted effect of over 55% in size
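Human tau K18 P301L (15 uM unlabeled, 0.24 uM Alexa 594-labeled) in 100 mM sodium acetate pH 7 with 20 uM heparin, 6 hr at 37 C. ThT 30 uM added, 1 hr ambient; Alexa 594 FP and total fluorescence read at 555/632 nm.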
PNC assembly inh – blocks assembly of the perinucleolar compartment; actives 3.1% (n = 140,000); activity change (PNC), negative = inhibition, % at 10 µM; PC3M PTB-GFP, PNC prevalence imaging, 16 h; active compounds read low;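 active means readout at or below -70, meaning at least 70% loss of cells showing the perinucleolar compartment, a nuclear body marking cancer cells; inconclusive means readout between -30 and a set limit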;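 further: plate controls were DMSO wells for no effect and camptothecin positive control wells for full effect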
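Read-out is percentage of cells bearing a perinucleolar compartment, from automated 20x imaging of fixed, Hoechst-stained PC3M PTB-GFP cells. Cells were seeded 4 h, then exposed 16 h to compound (23 nl of library stock) in duplicate plates.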
* marks the source's active call; other numbers are inactive results; ? = inconclusive; . = no result given; [ ] = dose if it differs, or a comment. Unless noted, the call rests on the fitted dose curve; in most records, active means well fitted curve in the direction sought with a large enough effect; inconclusive means small, poorly fitted or top-dose-only effect, or another doubt; inactive means no such curve, though single readings can be large; an effect the other way counts as inactive or inconclusive. Unless noted, on the % scale 0 is the no-effect control and ±100 the full control effect.

SMILES	TRb SRC2 PPI	Tau FP inhib	Tau ThT inhib	TR SRC2 fluor cs	Tau fluor cs	PNC assembly inh
CC(C)(C)OC(=O)NCc1ccc(NC(=O)c2nc[nH]c2C(=O)N[C@@H](Cc2ccccc2)C(=O)OCc2ccccc2)cc1	0.8%	10µM*	4.6%	-3.0%	?	.
Cc1ccc(C(C)C)c(OCc2ccc(C(=O)N/N=C/c3ccc(O)cc3O)cc2)c1	4.4%	9.2%	?	-1.9%	?	-89.5*
COCCCNC(=O)c1cc2cc(Br)ccc2oc1=O	-4.2%	-2.7%	0.6%	-1.8%	2.9%	.
O=C(c1cc2ccccc2oc1=O)N1CCN(c2ccc(F)cc2)CC1	3.8%	-7.1%	-11.4%	-1.5%	-18.2%	.
Cc1ccc(OC(C)C(=O)N=Nc2c(O)[nH]c3ccc([N+](=O)[O-])cc23)cc1 (stereo not given)	-0.6%	6.0%	?	-3.6%	15.8µM*[quencher]	.
COc1cc(NC(=O)Nc2cccc(Cl)c2)c(OC)cc1NC(=O)CN1CCCCC1	-3.9%	?	?	-6.3%	8.91µM*[quencher]	19.1
Nc1ccc(N2CCN(c3ncc(C(F)(F)F)cc3Cl)CC2)c(C(F)(F)F)c1	5.2%	?	20µM*	2.9%	10µM*[quencher]	.
O=C(Nc1nc(-c2ccccc2)nc2ccccc12)c1ccc(F)cc1	4.4%	?	5.0%	2.7%	-5.9%	.
Cc1cc(C)c(S(=O)(=O)N(C)CC(=O)N2CCCCC2)c(C)c1	-1.3%	3.4%	-9.5%	-3.3%	-1.9%	-15.6
NCCC[C@@H](CC(=O)N[C@@H]1CCNC[C@H]1C(=O)N[C@H](CC(=O)N[C@@H](CCC(=O)O)CC(=O)O)Cc1ccccc1)NC(=O)C[C@H](CO)NC(=O)[C@@H]1CNCC[C@H]1N	-3.2%	0.1%	-5.4%	-0.5%	-1.3%	.
Cc1nnc(N2C(=O)c3cccc4cccc(c34)C2=O)s1	2.7%	-7.9%	-14.4%	-2.4%	-13.4%	-111.1*
COc1cc(O)c2c(=O)cc(-c3ccc(OC)c(-c4c(O)cc(O)c5c(=O)cc(-c6ccc(O)cc6)oc45)c3)oc2c1	17.8%	?	-17.0%	-6.0%	?	.
CCOCCCNC(=O)CCc1ccc(S(=O)(=O)Nc2ccc(C)cc2)cc1	1.7%	-2.0%	1.6%	-1.3%	-2.7%	.
COc1cc(O)c(C(=O)c2ccccc2)cc1O	-6.5%	14.1µM*	7.94µM*	-4.3%	12.6µM*[quencher]	.
O=C(COc1ccc(/C=N/NC(=O)C(=O)N2CCCCC2)cc1)Nc1ccccc1Cl	5.9%	-10.8%	?	-2.5%	-17.8%	.
O=c1oc(-c2ccco2)nc2ccccc12	1.1%	3.9%	-13.9%	0.3%	-1.7%	12.7
COc1ccc(N=Cc2cc(Cc3ccccc3Cl)cc([N+](=O)[O-])c2O)cc1OC	-5.6%	?	10µM*	-6.7%	-29.0%	.
Cc1cccc2cc3c(N)c(C(=O)N4CCc5ccccc54)sc3nc12	-3.0%	?	4.47µM*	-0.5%	?	-10.5
O=S(=O)(/N=C(\Sc1ccc(Cl)cc1)c1ccccc1)c1ccccc1	-12.5%	?	35.5µM*	-1.2%	-11.1%	25.3
O=C(Nc1ccccc1C(F)(F)F)N1CCC2(CC1)Oc1ccccc1C(=O)N2Cc1ccccc1F	1.2%	-12.2%	7.8%	-37.0%	-0.5%	.
COc1ccc(NC(=O)CSc2nncn2C)cc1OC	-3.7%	-0.1%	-3.2%	1.5%	-0.7%	60.4
Cc1[nH]c2ccccc2c1C1(O)C(=O)N(Cc2ccccc2)c2ccc(Br)cc21 (stereo not given)	9.0%	2.2%	?	-5.9%	11.2µM*[quencher]	.
CCn1cnc2cc(NCc3ccc(N(C)C)cc3)ccc21	0.6%	5.6%	?	-5.9%	11.2µM*[quencher]	.
O=C(O)c1cccc(NS(=O)(=O)c2ccc3c(c2)C(=O)c2ccccc2C3=O)c1	0.5%	13.0%	?	-9.4%	-17.6%	.
Cc1ccc(Cn2c(=O)c3c(nc4n3CCN4Cc3ccco3)n(C)c2=O)cc1	0.0%	9.0%	5.2%	-2.2%	-8.8%	-100.0*
